Source: PubChem BioAssay AID463173 (ICCB-Longwood Screening Facility, Harvard Medical School, 2010)
Among all 52,000 compounds or so, about 4,300 (8.3%) were called active. For the sample, actives were picked, then their nearest neighbours and some compounds at random. Values without a mark were called inactive. Cut-off read from the data, not from the text of the source: active = survival mostly below about 52% (no sharp cut-off); inactive = mostly above about 56%.

These compounds were tested on DeltatarO mutant (assay: S. aureus survival, RN4220 and DeltatarO strains – OD600, teichoic acid synthesis inhibitors, primary screen (AID 463173)). Conditions: S. aureus RN4220 wild type/DeltatarO growth, OD600, 18 h, stronger effect = lower value, screened at 18.75 µg/mL (by protocol).

Structure (SMILES)	survival
CC(C)NC(=O)c1ccc(CSc2nc3ccncc3n2Cc2cccc(F)c2)cc1	77%
Cc1ccc(C(=O)NCC(=O)OCc2cc(=O)n3ccsc3n2)cc1	74%
Cc1ccc(NS(=O)(=O)c2ccc(NC(=O)N3CCCC3)cc2)cc1C	75%
COc1ccc(CCNc2nc3c(c(=O)n(C)c(=O)n3C)n2Cc2ccc(F)cc2)cc1OC	90%
Cc1ccc(NC(=O)C2CCN(c3nn4c(=O)cc(C)nc4s3)CC2)cc1	104%
CCC(=O)N1CCc2cc(Br)cc(S(=O)(=O)N3CCC(C(=O)Nc4ccccc4F)CC3)c21	43% (active)
Clc1ccc(CN2CCc3nc(Nc4ccc5c(c4)OCCO5)ncc3C2)cc1	94%
O=C(O)C1CCN(C(=O)c2cccs2)CC1	88%
O=C(CSc1nc2c([nH]c3ccccc32)c(=O)n1-c1ccccc1)N1CCc2ccccc21	101%
COc1ccc(NC(=O)CSc2nncn3c2cc2occc23)c(OC)c1	69%
Cc1ccc(OCCn2cc(C(=O)c3cccs3)c3ccccc32)cc1	69%
CCOC(=O)c1sc(N/C=C(\C#N)c2nc3cc(Cl)ccc3o2)c(C#N)c1C	81%
Cc1ccc2oc(-c3ccc(C)c(NC(=O)c4ccc(C(C)(C)C)cc4)c3)nc2c1	136%
Cc1cc2c(cc1S(=O)(=O)N(CCN(C)C)Cc1ccccc1)OCC(=O)N2	102%
CNC(=O)C1CCC(Cn2c(=O)c3sccc3n(CC(=O)Nc3ccccc3)c2=O)CC1 (stereo not drawn)	75%
S=C(Nc1ccccc1)N1CCOCC1	89%
Cc1cc(C)c(NC(=O)c2oc3c(c2C)-c2[nH]ncc2CC3)c(C)c1	67%
CC(=O)c1cc(C(=O)Nc2cc(C)cc(C)c2)c2ccccn12	43%
Cc1cccc(C)c1NS(=O)(=O)c1ccc(NS(=O)(=O)c2ccc3c(c2)OCCO3)cc1	110%
COc1cccc(CNC(=O)c2cc(-c3cccc(OC)c3)n[nH]2)c1	71%
CCCc1ccc(S(=O)(=O)N2CCC(c3nnc(-c4cccc(C)c4)o3)CC2)cc1	75%
Cn1cc(-c2cc3n(n2)CCC(=O)N3CCCC(=O)NCc2ccccc2)c2ccccc21	92%
COc1ccc(N2CCN(C(=O)c3ccc(NC(=O)c4nsc5ccccc45)cc3)CC2)cc1	84%
Cc1ccc2nc(N3CCN(c4cccc(Cl)c4)CC3)c(-n3nc(C)cc3C)nc2c1	0% (active)

Structure (SMILES)	survival
Cc1cccc(Cn2c(COc3ccccc3)nc3ccccc32)c1	-2% (active)
Cc1ccc(Cn2c(C(=O)O)c(CNCc3cccs3)c3ccc(C)cc32)cc1	48% (active)
COc1cccc(CNC(=O)c2c(C)oc3ncnc(N4CCOCC4)c23)c1	87%
CS(=O)(=O)n1c(=O)sc2ccccc21	99%
COc1ccc(NC(=O)C2=C(C)Nc3nc(SCc4ccccc4)nn3C2c2cc(OC)ccc2OC)cc1 (stereo not drawn)	78%
CC1CCCCN1C(=O)CSc1nc2ccccc2c(=O)[nH]1 (stereo not drawn)	82%
COC(=O)c1cc2occc2n1CC(=O)Nc1ccc(C(C)C)cc1	93%
Cc1cccc(N2CCN(S(=O)(=O)c3cn(C)c(C)n3)CC2)c1C	0% (active)
CCOc1ccc(-c2nonc2NC(=O)c2ccccc2C)cc1	107%
Cc1ccc(CNC(=O)C2CCN(c3nn4cc(-c5ccc(F)cc5)nc4s3)CC2)cc1	87%
CCOC(=O)c1[nH]c2c(c1Cc1ccccc1C)C(=O)CC(c1cc(OC)ccc1OC)C2 (stereo not drawn)	82%
Cc1ccc2nc(NCc3ccccc3Cl)c3nnnn3c2c1	91%
CC(=O)Nc1ccc(NC(=O)C2CCN(S(=O)(=O)c3ccc4c(c3)CCCC(=O)N4)CC2)cc1	85%
Cc1cc(NS(=O)(=O)c2ccc(NC(=O)COc3ccccc3Br)cc2)no1	67%
O=S(=O)(Nc1ccc(-c2ccc(N3CCCC3)nn2)cc1)c1ccc(C(F)(F)F)cc1	72%
COc1ccc(-c2noc(CSc3nnc(-c4ccncc4)n3-c3ccc(C)cc3)n2)cc1	55%
O=C(COc1ccccc1Cl)Nc1nc(-c2ccc(F)cc2)ns1	55%
CCC(Oc1ccccc1F)C(=O)N1CCC(c2nc3ccccc3s2)CC1 (stereo not drawn)	2% (active)
CCOc1ccc(CCNC(=O)CCN2N=C(c3ccc(OC)cc3)CCC2=O)cc1OCC	81%
CCOc1ccccc1C(=O)N1CCC(c2nc3ccccc3o2)CC1	80%
COc1ccc(C2CC(=O)NC(NC(=O)c3ccc(Br)cc3)=N2)c(OC)c1OC (stereo not drawn)	86%
Cc1ccc(NC(=O)Cc2coc3c(C)c(C)ccc23)c(C)c1	96%
CC(C)CC1CC(C)(C(=O)CSc2n[nH]c(-c3ccccc3)n2)OC1=O (stereo not drawn)	80%
CC(=O)Nc1nc2n(n1)C(c1ccc(F)cc1)C=C(c1ccc(Cl)cc1)N2 (stereo not drawn)	59%

Structure (SMILES)	survival
CCOc1ccc(C(=O)Nc2nnc(SCc3cc(=O)c4cc(C)ccc4[nH]3)s2)cc1	91%
COc1ccc(-c2cc(C(F)(F)F)nc(SCC(=O)N3CCC(C)CC3)n2)cc1	56%
Cc1ccc2[nH]c3c(=O)n(CC(=O)N(CCN(C)C)Cc4ccccc4)ncc3c2c1	97%
CCOc1ccc(C(=O)N2CC(=O)Nc3ccc(F)cc3C2c2ccc(F)cc2)cc1 (stereo not drawn)	148%
Cc1cc2oc3c(c(=O)c2cc1C)C1(C(=O)N(C)c2ccccc21)N(CCO)C3=O (stereo not drawn)	55%
O=C(CSc1nc2cc(C(=O)NC3CCCC3)ccc2c(=O)n1CC1CCCO1)c1cccc(Cl)c1 (stereo not drawn)	20% (active)
CCOc1cc(C(=O)N2CCC(c3ccncc3)CC2)cc(OCC)c1OCC	17% (active)
Cc1ccc(NC(=O)CSc2nc3nccnc3c(=O)n2CCc2c[nH]c3ccccc23)cc1	82%
O=C(c1[nH]c2ccccc2c1Sc1ccc(Cl)cc1)N1CCCCC1	11% (active)
Cc1ccc(-c2cc(C(F)(F)F)n3nc(-c4cccc(Br)c4)cc3n2)cc1	46% (active)
CC(C)CCNC(=O)C1CCN(C(=O)N2CCOc3ccc(Cl)cc32)CC1	52%
CCOc1ccc(NC(=O)c2cc3cc4cc(OC)ccc4nc3s2)cc1	82%
COc1ccccc1NC(=O)c1cc2c(-c3ccccc3)nn(-c3ccccc3)c2s1	89%
CCc1nnc(NC(=O)c2nc(SCc3ccccc3F)ncc2Cl)s1	31% (active)
Cc1ccc(-c2nc3ncccc3o2)cc1NC(=O)c1ccc(-c2cccc(Cl)c2C)o1	56%
CCC(CC)c1nn2c(=O)cc(COc3ccc(NC(=O)c4cccc(Cl)c4)cc3)nc2s1	79%
N#C/C(=C\C1CC=CCC1)c1nc2ccccc2[nH]1 (stereo not drawn)	86%
Cc1ccc(-c2cn3c(n2)sc2cc(C(=O)NCc4cccs4)ccc23)c(C)c1	41% (active)
Cc1oc(-c2ccccc2F)nc1CS(=O)(=O)CC(=O)N1CCN(c2ccccc2)CC1	77%
Cc1ccc(CSc2nnc(-c3ccc(O)cc3)o2)cc1	84%
O=C(Cc1cccc([N+](=O)[O-])c1)NCc1nc2cccnc2n1Cc1ccc(F)cc1	118%
O=C(CN1CCN(c2ncccn2)CC1)N(Cc1ccccc1)c1ccc(F)cc1	78%
CCOc1ccc(N2C(=O)CC(N3CCCCC3CC)C2=O)cc1 (stereo not drawn)	53% (active)
COc1ccc(NC(=O)Cn2c(=O)nc(-c3ccccc3)c3ccccc32)cc1OC	78%

Structure (SMILES)	survival
CCc1ccc(CN(Cc2ccco2)C(=O)c2ccccc2Cl)cc1	46% (active)
COc1cc(O)ccc1C1CC(=O)Nc2c1c(=O)nc(SCc1ccccc1C)n2C (stereo not drawn)	93%
CCN1c2ccccc2-c2nc(SCC(=O)NCc3ccc(C)cc3)ncc2S1(=O)=O	105%
COc1cccc(COC(=O)c2ccc(-c3nnn(Cc4ccccc4)n3)cc2)c1	126%
O=C(CSc1cn(CC(=O)N2CCCCC2)c2ccccc12)Nc1ccccc1F	70% (active)
CCOC(=O)c1c(C)oc2c1cc(NS(=O)(=O)c1ccc(C)cc1)c1ccccc12	56%
CC(C)CNCC1OCc2ccccc2CO1	98%
CC(=O)Nc1sc2c(c1C(N)=O)CCCC2	80%
O=C(Oc1cccc(-n2cnnn2)c1)C1CCCCC1	94%
CCOC(=O)c1noc2ncn(CC(=O)Nc3ccccc3OC)c(=O)c12	118%
Oc1ccccc1-c1nc2cnccn2c1Nc1ccc(Cl)cc1	15% (active)
COc1ccc(-c2cn3cccnc3n2)cc1NC(=O)Cc1ccccc1	82%
Cc1cc(C)n2nc(-c3ccc(Cl)cc3)nc2n1	76%
CCc1nonc1NC(=O)c1oc2cc(C)c(C)cc2c1C	102%
CCc1ccc2oc(C(=O)Nc3cc(C)ccc3C)cc(=O)c2c1	52%
O=C(CSc1nc2ccccc2nc1Cc1ccc(Cl)cc1)N1CCN(c2ccccc2F)CC1	71%
O=C(Nc1nc2ccccc2n1CCOc1ccccc1Cl)c1ccccc1	17% (active)
COc1ccc(NC(=O)CN(C)S(=O)(=O)c2cnc[nH]2)cc1	95%
O=C(c1ccc2c(c1)CCN2S(=O)(=O)c1ccccc1)N1CCN(c2cccc(Cl)c2)CC1	45%
CC(C)Sc1ncc(Cl)c(C(=O)Nc2ccc(S(=O)(=O)N3CCCCC3)cc2)n1	57%
COc1ccc(-c2cc(C)no2)cc1S(=O)(=O)N1CCOc2ccccc21	73%
